ChEMBL document CHEMBL1961873, “Compounds: GSK PKIS; Assays: Nanosyn kinase panel” (2012)

The compounds below were run against Receptor-type tyrosine-protein kinase FLT3 (Homo sapiens) (UniProt P36888). Conditions: at 1 µM.

| Compound | inhibition [%] |
| --- | --- |
| Cc1cc(Cl)cc2c1NC(=O)C2=NNc1ccc(S(N)(=O)=O)cc1 | 1.85 |
| COc1ccc(-c2nn3ncccc3c2-c2ccnc(Nc3cccc(C(F)(F)F)c3)n2)cc1 | 1.12 |
| O=C(Nc1ccc(Oc2ccc3[nH]c(NC(=O)c4ccco4)nc3c2)cc1)Nc1cc(C(F)(F)F)ccc1F | 70.7 |
| NS(=O)(=O)c1cccc(Nc2cc(-c3ccc(F)cc3)n[nH]2)c1 | 67.1 |
| CS(=O)(=O)Nc1cccc(-c2ccc3c(NC(=O)C4CC4)n[nH]c3c2)c1 | 0.14 |
| Cc1ccc2c(c1)/C(=N/Nc1ccc(S(N)(=O)=O)cc1)C(=O)N2 | 61.7 |
| COc1cc2ncn(-c3cc(OCc4ccccc4S(C)(=O)=O)c(C#N)s3)c2cc1OC | 11.6 |
| Nc1ccc(C#Cc2cncnc2Nc2ccc(OCc3cccc(F)c3)c(Cl)c2)cc1 | 2.64 |
| Cc1nc(-c2ccccc2)n2nc(NCCCN3CCOCC3)ncc12 | 4.33 |
| CCOc1nccc2c1nc(-c1nonc1N)n2CC | 1.3 |
| COc1cc(/C=N/Nc2ncnc3c2cnn3C(C)C)ccc1O | 22.7 |
| NS(=O)(=O)c1ccc(-c2cc3ccncc3cc2OCc2ccccc2)cc1 | 2.5 |
| CN(C)CCCn1c(-c2nonc2N)nc2cnccc21 | 1.85 |
| Cc1ccc(O)cc1Nc1ccnc2ccc(S(C)(=O)=O)cc12 | 4.94 |
| Cc1ccc2c(-c3ccnc(Nc4ccc5c(c4)OCCO5)n3)c(-c3ccc(C(F)(F)F)cc3)nn2n1 | 0.3 |
| CCn1c(-c2nonc2N)nc2c(C#CC(C)(C)O)nc(OCCNC)cc21 | 4.57 |
| Cc1ccc(NC(=O)CC2CC2)cc1-c1ccc(C(=O)NCC2CC2)cc1 | 3.21 |
| Oc1cccc(-c2nc(-c3ccccc3)[nH]c2-c2ccncc2)c1 | 19.5 |

Each compound was assayed on T1, Receptor-type tyrosine-protein kinase FLT3 (Homo sapiens), P36888 [D835Y]. Conditions: at 0.1 µM.
T1 sequence (whole entry): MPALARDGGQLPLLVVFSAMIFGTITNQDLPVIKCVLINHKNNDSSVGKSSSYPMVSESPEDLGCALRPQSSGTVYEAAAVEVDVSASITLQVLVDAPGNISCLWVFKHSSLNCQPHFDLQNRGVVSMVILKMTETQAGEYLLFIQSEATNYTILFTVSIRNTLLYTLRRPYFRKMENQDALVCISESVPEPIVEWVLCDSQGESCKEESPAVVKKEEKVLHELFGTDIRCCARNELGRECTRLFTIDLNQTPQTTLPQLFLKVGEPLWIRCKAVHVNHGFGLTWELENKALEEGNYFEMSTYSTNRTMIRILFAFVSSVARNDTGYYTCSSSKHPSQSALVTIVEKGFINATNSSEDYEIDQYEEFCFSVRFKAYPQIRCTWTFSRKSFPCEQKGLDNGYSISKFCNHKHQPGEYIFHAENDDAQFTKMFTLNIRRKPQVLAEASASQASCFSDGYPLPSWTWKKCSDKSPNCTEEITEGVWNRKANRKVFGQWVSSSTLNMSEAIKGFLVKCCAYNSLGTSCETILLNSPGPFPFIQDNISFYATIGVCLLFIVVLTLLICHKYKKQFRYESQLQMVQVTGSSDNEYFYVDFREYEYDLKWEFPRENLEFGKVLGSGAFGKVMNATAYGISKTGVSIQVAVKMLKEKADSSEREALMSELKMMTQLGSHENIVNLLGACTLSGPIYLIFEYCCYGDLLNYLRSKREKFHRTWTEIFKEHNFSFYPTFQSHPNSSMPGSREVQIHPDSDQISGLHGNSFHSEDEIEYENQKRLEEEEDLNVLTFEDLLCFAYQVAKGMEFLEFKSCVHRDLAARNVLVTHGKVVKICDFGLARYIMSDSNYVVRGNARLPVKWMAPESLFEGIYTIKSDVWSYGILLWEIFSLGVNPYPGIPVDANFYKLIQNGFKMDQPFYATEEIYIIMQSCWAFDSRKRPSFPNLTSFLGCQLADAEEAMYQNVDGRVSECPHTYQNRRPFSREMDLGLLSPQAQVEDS

| Compound | inhibition [%] |
| --- | --- |
| Nc1nccc(-c2c(-c3ccc(F)cc3)ncn2CCCN2CCOCC2)n1 | -5.08 |
| NS(=O)(=O)c1ccc(Nc2cc(-c3cccc(O)c3)n[nH]2)cc1 | 3.16 |
| C[C@@H](Oc1cc(-n2cnc3ccc(OC[C@@H](O)CO)cc32)sc1C(N)=O)c1ccccc1Cl | -3.1 |
| CN1CCN(C(=O)c2ccc(NC(=O)Nc3ccc(N(C)c4ccnc(Nc5ccc(CS(C)(=O)=O)cc5)n4)cc3)cc2)CC1 | 0.6 |
| Nc1nccc(-c2c(-c3ccc(F)cc3)nn3cc(C(F)(F)F)ccc23)n1 | -7.47 |
| COc1cccc(-n2nc(C)c3c(N/N=C(\C)c4ccncc4)ncnc32)c1 | -4.92 |
| CN(C)c1cc2c(Nc3ccc4c(cnn4Cc4ccccc4)c3)ncnc2cn1 | 0.4 |
| CC(C)c1ccc2c(c1)NC(=O)/C2=N/Nc1ccc(S(N)(=O)=O)cc1 | -2.45 |
| COc1cc(Nc2nccc(-c3cnn4ncccc34)n2)cc(OC)c1 | 27 |
| NS(=O)(=O)c1cccc(-c2cc3ccncc3cc2OCc2ccccc2)c1 | 1.09 |
| CCS(=O)(=O)c1ccc(OC)c(Nc2nccc(N(C)c3ccc4c(C)n[nH]c4c3)n2)c1 | -7.67 |
| NS(=O)(=O)c1ccc(N/N=C2\C(=O)Nc3ccc(Cl)cc32)cc1 | -0.18 |
| OCc1ccc(-c2nc(-c3ccccn3)c(-c3ccc4c(c3)OCO4)[nH]2)cc1 | 0.22 |
| NC(=O)c1cccc(Nc2nccc(Nc3cccc(F)c3)n2)c1 | 1.55 |
| ON=C1CCc2cc(-c3nc(C4CCNCC4)[nH]c3-c3ccncc3)ccc21 | -4.99 |
| CN(C)C(=O)O[C@H]1CN[C@H](C#Cc2cc3ncnc(Nc4ccc(OCc5cccc(F)c5)c(Cl)c4)c3s2)C1 | 3.22 |
| Cc1cc(Cl)cc2c1NC(=O)C2=NNc1ccc(S(N)(=O)=O)cc1 | -2.63 |
| COc1ccc(-c2nn3ncccc3c2-c2ccnc(Nc3cccc(C(F)(F)F)c3)n2)cc1 | -4.47 |
| O=C(Nc1ccc(Oc2ccc3[nH]c(NC(=O)c4ccco4)nc3c2)cc1)Nc1cc(C(F)(F)F)ccc1F | 1.75 |
| NS(=O)(=O)c1cccc(Nc2cc(-c3ccc(F)cc3)n[nH]2)c1 | -2.62 |
| CS(=O)(=O)Nc1cccc(-c2ccc3c(NC(=O)C4CC4)n[nH]c3c2)c1 | -1.25 |
| Cc1ccc2c(c1)/C(=N/Nc1ccc(S(N)(=O)=O)cc1)C(=O)N2 | -0.36 |
| COc1cc2ncn(-c3cc(OCc4ccccc4S(C)(=O)=O)c(C#N)s3)c2cc1OC | 5.25 |
| Nc1ccc(C#Cc2cncnc2Nc2ccc(OCc3cccc(F)c3)c(Cl)c2)cc1 | 1.46 |
| Cc1nc(-c2ccccc2)n2nc(NCCCN3CCOCC3)ncc12 | -0.33 |
| CCOc1nccc2c1nc(-c1nonc1N)n2CC | -2.2 |
